In the library only some 7.9% were active in any assay of this set; here they are far more common.
FMDV inh = antivirals against foot and mouth disease virus | FMDV antiviral cell-based qHTS | Potency, µM (doses to about 57.9 µM), inactives show top-dose activity change, negative = inhibition, most hits filed as inhibitors | actives 1.2% (n = 410,000); calls by dose curve; tested in HEK293T cells; note: read-out not given here; potency is the fitted concentration of half-maximal effect; nearly all actives have a fitted effect of over 45% in size
HCV inhibitor = inhibitors of hepatitis C virus infection | actives 3.4% (n = 340,000) | Potency, µM (highest dose often 41.8 µM), for the others: at the highest dose activity change, negative = inhibition, usual class: inhibitors | Huh7.5.1 HCVcc-Cre infection, luciferase reporter, 44 h; active = well fitted inhibition curve with a large enough effect; inconclusive = small, poorly fitted or top-dose-only effect, or another doubt; inactive = no such curve, though single readings can be large or run the other way; note: potency is the fitted concentration of half-maximal effect
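Cells seeded at 1,000/well and cultured 4 h, then compounds added followed by HCVcc-Cre virus (~0.5 moi). After 44 h further culture, luciferase substrate was added, plates held 15 min at room temperature, and luminescence read for 15 sec.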
MARV entry inh = blocks Marburg virus binding to or entry into cells. Marburg virus pseudotyped entry inhibition, cell reporter. Potency, µM (titrated, usually from 37.8 µM), for inactives: top-dose activity change, negative = inhibition, actives largely listed as inhibitors. actives 1.8% (n = 300,000). AID 540276; calls by dose curve; tested in HEK293 cells; note: potency is the fitted concentration of half-maximal effect
LASV entry inh = Lassa virus entry inhibition; Lassa virus pseudotype entry inhibition, cell reporter; Potency, µM (highest dose often 37.9 µM), for inactives: at the highest dose activity change, negative = inhibition, hits mostly inhibitors; actives 1.2% (n = 300,000); calls by dose curve; tested in HEK293 cells; note: potency is the fitted concentration of half-maximal effect; nearly all actives have a fitted effect of over 50% in size
HCMV inh = human cytomegalovirus inhibition. HFF cells, HCMV-luciferase reporter, 72 h; active compounds read low. actives 4.5% (n = 410,000). activity change, negative = inhibition, % at 57.5 µM; in the data active = activity change below about -60%; inconclusive = no clear call, values can overlap the other calls; inactive = above about -39%
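Human foreskin fibroblasts infected with luciferase-reporter HCMV at MOI 1 PFU/cell, compounds at two doses. Luciferase measured 72 h post infection; normalized to buffer-only basal and Salinomycin (10uM) controls.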
Starred values were filed as active, the others as inactive; u = inconclusive; x = no result shown; [ ] = dose if it differs, or a comment. % is set by controls: 0 for no effect and ±100 for the full control effect.

SMILES | FMDV inh | HCV inhibitor | MARV entry inh | LASV entry inh | HCMV inh
CN(CC(=O)Nc1ccccc1C(F)(F)F)C(=O)c1cc(-c2cccs2)nn1-c1ccccc1 | -26% | u | 2% | -1% | -13
Nc1c(C(=O)O)sc2nc3c(cc12)CCCC3 | -4% | 12% | x | x | -5
CCOC(=O)c1ccc(NC(=O)CC2C(=O)N(c3ccc(F)cc3)C(=O)N2CCC(C)C)cc1 (stereo not drawn) | u | 3% | 26µM* | u | 13
Cc1ccc(S(=O)(=O)N(C)CCCC(=O)Nc2ccc(F)cc2)cc1 | -21% | u | x | x | 4
CCc1cc(C(=O)OCC(=O)NCCc2ccccc2)sc1C | -14% | x | x | x | -85*
CC(C)(C)OC(=O)C[C@H]1C/C=C\C[C@H](CC(=O)NCCO)C(=O)N2CCC[C@@H]2COC1=O | -2% | 17% | x | x | -60*
COc1ccc2nc(C)cc(N/N=C/c3ccccc3)c2c1 | -4% | 10µM* | u | u | x
CC(=O)c1cccc(NC(=O)c2ccc3c(c2)N(Cc2ccc(C)cc2)CCS3)c1 | 3% | x | 15%[46.1 µM] | u | -17
Cc1ccc(CNC(=O)O[C@H]2CC[C@@]34CCCN3C(=O)CCC[C@H]4[C@H]2Cc2ccccc2)cc1 | x | x | x | x | -1
N#Cc1ccccc1COc1ccc(/C=C/C(=O)O)cc1 | 0% | 13% | u | u | -71*
COC1C(=O)CCC2(CO2)C1(O)C1(C)OC1CC=C(C)C (stereo not drawn) | x | x | x | x | -76*
C[C@@H]1CN=C(Nc2ccc(N(C)C)cc2)S1 | x | x | 8% | x | x
Cc1ccc(N2CCN(c3ncccc3[N+](=O)[O-])CC2)c(C)c1 | -16% | u | u | u | -30
CCOC(=O)c1cccc(NC(=O)CC2C(=O)N(c3ccc(F)cc3)C(=O)N2C(C)C)c1 (stereo not drawn) | -13% | x | x | -8%[46.1 µM] | -6
Cc1ccc(CN2CCC(c3nc4ccc(Cl)cc4[nH]3)CC2)cc1 | x | 11µM* | 4.1µM* | u | -20
N#Cc1cccc(NC(=O)c2cc(C3CCCCN3C(=O)c3ccccc3)on2)c1 (stereo not drawn) | -21% | x | x | x | u
Cc1ccc(S(=O)(=O)N(C)C)cc1NC(=S)N1CCN(Cc2ccc3c(c2)OCO3)CC1 | u | 13µM* | x | x | u
CCn1c(=O)cc(OCC(=O)N2CCN(c3ccc(C)cc3)C(C)C2)c2ccccc21 (stereo not drawn) | 35µM* | x | u | u | -20
CCNS(=O)(=O)c1ccc(NC(=O)Nc2cc(C)ccc2OC)cc1 | 5% | 13µM* | x | x | -15
Cc1ccc(N2C(=O)/C(=C/N3CCN(C(=O)c4ccco4)CC3)C(=O)NC2=S)cc1C | 0% | -4% | 3% | 6% | -101*
CCC[C@H]1CN(Cc2ccccc2)C(=O)[C@H]1CC(=O)NC | x | x | x | -4%[46.1 µM] | x
CCOC(=O)c1c(N)sc(C(N)=O)c1C | 20% | 11% | 4%[46.1 µM] | 10% | -3
COc1ccc(C(=O)Nc2oc(-c3ccccc3)c(-c3ccccc3)c2C#N)cc1OC | x | 11µM* | -1% | -23% | 12
NC(C(=O)O)[C@H](O)C(=O)O (stereo partly drawn) | 1% | x | x | x | x
CCOC(=O)N1CCC(NC(=O)c2ccc3c(c2)ncn3C2CCCC2)CC1 | 8% | -1% | x | x | -68*
SMILES | FMDV inh | HCV inhibitor | MARV entry inh | LASV entry inh | HCMV inh
O=C(NCc1cccnc1)c1nc(-c2ccc(C(F)(F)F)cc2)no1 | -27% | u | u | -9% | -61*
CCCCn1nnnc1C(C1CC1)N1C(=O)C(=O)c2ccccc21 (stereo not drawn) | x | x | x | x | -9
COc1ccc(NC(=O)c2cccc(N3C(=O)C4C5C=CC(C5)C4C3=O)c2)c(OC)c1 (stereo not drawn) | -6% | -14% | x | x | -8
COc1cc(C2CC(=O)N(CC(=O)Nc3ccccc3F)c3ccccc3S2)cc(OC)c1OC (stereo not drawn) | u | x | u | x | -37
COc1ccc(N2CCN(C(=O)NCc3ccc(OC)c(Cl)c3)CC2)cc1 | 5% | 7% | u | 1% | u
Cc1ccc(S(=O)(=O)c2nc(C)c3c(n2)CCC3)cc1 | 15% | 12% | 1% | 1% | 16
C/C(=N\Nc1ccc2nncn2n1)c1ccco1 | 25% | -9% | u | -1% | 60
O=c1[nH]c2ccccc2n1CCCSCCCn1c(=O)[nH]c2ccccc21 | 20µM* | u | u | u | -66*
O=c1c2cccnc2n(Cc2ccccc2F)c(=O)n1Cc1ccc(F)cc1 | -19% | x | -7%[46.1 µM] | x | 0
CO[C@H]1C[C@H](O[C@@H]2/C(C)=C/C[C@@H]3C[C@@H](C[C@]4(CC[C@H](C)[C@@H](C5CCCCC5)O4)O3)OC(=O)[C@@H]3C=C(C)/C(=N/O)[C@H]4OC/C(=C\C=C\[C@@H]2C)[C@]43O)O[C@@H](C)[C@@H]1O | -3% | x | x | x | x
CC1(C)CC(NC(=O)N2c3ccccc3Sc3ccccc32)CC(C)(C)N1 | -3% | -6% | 3.2µM* | -4% | -1
CCOC(=O)[C@@H]1[C@H]2COc3ccc(Br)cc3[C@@H]2N2C(=O)N(c3ccc(Br)cc3)C(=O)[C@]12C | -26% | -3% | x | x | 1
Cc1[nH]c2ccc(OC(F)(F)F)cc2c1CCNCc1cccc([N+](=O)[O-])c1 | -19% | u | u | 10% | u
O=C(NCc1nnc(SCc2ccc(C(F)(F)F)cc2)n1-c1ccccc1)C12CC3CC(CC(C3)C1)C2 | u | u | 11µM* | u | -19
Cc1nc2c(C(=O)NCCc3ccccc3)cnn2c(C)c1Cc1c(F)cccc1Cl | u | x | x | -3%[46.1 µM] | 8
CCCCCCCCNC(C)C(O)c1ccc(SC(C)C)cc1 (stereo not drawn) | u | -4%[8.37 µM] | -9% | u | -82*
